Out of some 340,000 compounds screened, about 1,000 (0.29%) were called active. No stated cut-off is given here; in the data, inconclusive means inhibition above about 29% without an active follow-up result; inactive means below that. These entries were drawn from the full list. Potency and affinity values are given separately.
Target: Genome polyprotein (Dengue virus type 2 (strain 16681-PDK53)) (UniProt P29991)
Assay: Dengue-2 NS5 methyltransferase inhibitors, primary screen, biochemical, confirmation dose response (AID 588689)
Conditions: Dengue-2 NS5 methyltransferase capping enzyme assay, at 25 µM, stronger effect = higher value

**Q.** How did the inhibition turn out when Cc1cc(Cl)ccc1OCC(=O)Nc1ccccc1C(=O)N1CCOCC1 was run?
**A.** 5.18% (inactive)

**Q.** How did the inhibition turn out when O=C1CC(c2ccccc2)NC(=S)N1 (stereo unspecified) was run?
**A.** 3.85% (inactive)

**Q.** Which inhibition does the source give for O=C1NC(=S)NC1(c1ccccc1)c1ccccc1 here?
**A.** -4.65% (inactive)

**Q.** With CCCSc1nc(O)c(C2OC(=O)c3c2ccc(OC)c3OC)c(=O)n1-c1ccccc1 (stereo unspecified) as the compound, how does the inhibition read?
**A.** 11.7% (inactive)

**Q.** How did the inhibition turn out when CCCCSc1nc(O)c(C2OC(=O)c3c2ccc(OC)c3OC)c(=O)n1-c1ccccc1 (stereo unspecified) was run?
**A.** 17.6% (inactive)

**Q.** How did the inhibition turn out when CCSc1nc(O)c(C2OC(=O)c3c2ccc(OC)c3OC)c(=O)n1CC (stereo unspecified) was run?
**A.** 6.79% (inactive)

**Q.** How did the inhibition turn out when CCCCSc1nc(O)c(C2OC(=O)c3c2ccc(OC)c3OC)c(=O)n1C (stereo unspecified) was run?
**A.** -5.49% (inactive)

**Q.** Which inhibition does the source give for Cc1cc2c3c([nH]c2cc1S(=O)(=O)NCc1ccc(CN2CCCCCC2)o1)CCCC3=O here?
**A.** -7.25% (inactive)

**Q.** Which inhibition does the source give for Cc1ccc(S(=O)(=O)N/N=C/c2ccc(O)c(O)c2)cc1[N+](=O)[O-] here?
**A.** 0.74% (inactive)

**Q.** With CCN(CC)CCNC(=O)c1ccc(NC(=O)c2cc(S(=O)(=O)N3CCCCC3)ccc2N2CCOCC2)cc1 as the compound, how does the inhibition read?
**A.** -2.25% (inactive)

**Q.** For COc1ccc(-n2cccc2C=O)cc1, which inhibition is on record?
**A.** -11.6% (inactive)

**Q.** With COc1cc(/C=C2\C(C)=C(C#N)c3nc(N)c(C#N)c(C)c32)ccc1OCC(=O)O as the compound, how does the inhibition read?
**A.** -6.96% (inactive)

**Q.** With Cc1cc2nc3s/c(=C/c4ccc(-c5ccccc5C(=O)O)o4)c(=O)n3c2cc1C as the compound, how does the inhibition read?
**A.** -33.6% (inactive)

**Q.** Which inhibition does the source give for Cc1cc2nc(/C(C#N)=C\c3ccc(-c4ccccc4C(=O)O)o3)[nH]c2cc1C here?
**A.** -2.36% (inactive)

**Q.** How did the inhibition turn out when CCOC(=O)CSc1nc(N)c(C#N)c(-c2ccc(OCC)cc2)c1C#N was run?
**A.** -3.48% (inactive)

**Q.** For O=C1OC(c2ccccc2)=CC1=Cc1ccccc1O, which inhibition is on record?
**A.** -6.29% (inactive)

**Q.** For CC1CCCC(NC(=O)C2N(CCCN3CCCC3)C(=O)C3C(C(=O)Nc4ccc(Cl)cc4)C4C=CC32O4)C1C (stereo unspecified), which inhibition is on record?
**A.** -9.14% (inactive)

**Q.** How did the inhibition turn out when Cc1cc(C)cc(NC(=O)COC(=O)Cc2ccccc2F)c1 was run?
**A.** -2.95% (inactive)

**Q.** With CS(=O)(=O)NCc1nnc(SCc2c(F)cccc2Cl)o1 as the compound, how does the inhibition read?
**A.** -7.53% (inactive)

**Q.** For C=CCn1c(SCC(=O)/C(C#N)=C(\C)N)nnc1C1CCCCC1, which inhibition is on record?
**A.** -2.77% (inactive)

**Q.** CCN(C[C@H]1N[C@@](C)(C(=O)OC)[C@H]2C(=O)N(C)C(=O)[C@@H]12)S(=O)(=O)c1ccc(OC(F)(F)F)cc1 was tested. Which inhibition did it give?
**A.** -7.6% (inactive)

**Q.** And the inhibition (measured here: pilot screen replicate inhibition)?
**A.** 0.305%

**Q.** For O=C1/C(=C\c2ccc(Br)cc2)SC(=S)N1NS(=O)(=O)c1ccccc1, which inhibition is on record?
**A.** -8.31% (inactive)

**Q.** For CC(=O)N1C(=O)/C(=C2\SC(=S)N(NS(=O)(=O)c3ccc(C)cc3)C2=O)c2ccccc21, which inhibition is on record?
**A.** 5.31% (inactive)

**Q.** Which inhibition does the source give for Cc1ccc(S(=O)(=O)NN2C(=O)/C(=C/c3cccnc3)SC2=S)cc1 here?
**A.** 14.3% (inactive)

**Q.** With O=C1/C(=C/c2ccccn2)SC(=S)N1NS(=O)(=O)c1ccccc1 as the compound, how does the inhibition read?
**A.** 8.55% (inactive)

**Q.** O=C1/C(=C/C=C/c2ccco2)SC(=S)N1NS(=O)(=O)c1ccccc1 was tested. Which inhibition did it give?
**A.** 64.5% (inactive)

**Q.** For Cc1ccc(S(=O)(=O)NN2C(=O)/C(=C/c3ccc(F)cc3)SC2=S)cc1, which inhibition is on record?
**A.** 9.54% (inactive)

**Q.** For O=S(=O)(NCc1nc2ccccc2[nH]1)c1ccccc1, which inhibition is on record?
**A.** -2.6% (inactive)

**Q.** With O=C(NC1CC1)C1=C[C@@H](c2csc3ccccc23)C[C@@H](OCc2ccc(CO)cc2)O1 as the compound, how does the inhibition read?
**A.** -6.54% (inactive)

**Q.** For O=C(COC(=O)C1CC2CCCC(C1)C2=O)Nc1nc(-c2ccc(F)c(F)c2)cs1 (stereo unspecified), which inhibition is on record?
**A.** 11% (inactive)

**Q.** CN(C)C(=O)c1ccc(NC(=O)c2cccc(S(=O)(=O)N3CCCc4ccccc43)c2)cc1 was tested. Which inhibition did it give?
**A.** 4.32% (inactive)

**Q.** For CC(NC(=O)c1cccnc1)C(c1cccs1)N1CCOCC1 (stereo unspecified), which inhibition is on record?
**A.** 0% (inactive)

**Q.** With CSc1cccc(NC(=O)C2CCN(S(=O)(=O)c3cnc[nH]3)CC2)c1 as the compound, how does the inhibition read?
**A.** -4.39% (inactive)

**Q.** With COc1cccc(CNC(=O)c2cccc(NC(=O)C3=C(C)OCCS3)c2)c1 as the compound, how does the inhibition read?
**A.** -1.39% (inactive)

**Q.** With O=C(Nc1cccc([N+](=O)[O-])c1)N1CCCCCC1 as the compound, how does the inhibition read?
**A.** -0.65% (inactive)

**Q.** With CC(C)OCCCNC(=O)c1ccc(NS(C)(=O)=O)cc1 as the compound, how does the inhibition read?
**A.** 0% (inactive)

**Q.** With Cc1cc(C)c(C(=O)c2ccccc2)c(C)c1 as the compound, how does the inhibition read?
**A.** -9.32% (inactive)

**Q.** With O=S(=O)(c1ccccc1)N1CCC2(CC1)CO2 as the compound, how does the inhibition read?
**A.** -6.64% (inactive)

**Q.** With O=C1/C(=C/c2cccnc2)SC(=S)N1NS(=O)(=O)c1ccccc1 as the compound, how does the inhibition read?
**A.** 5.88% (inactive)

**Q.** With CCN1C[C@@H]2[C@@H]3C(=O)N(C)C(=O)[C@@H]3[C@](Cc3ccccc3)(C1=O)N2C(=O)c1ccccc1 as the compound, how does the inhibition read?
**A.** 1.65% (inactive)

**Q.** Which inhibition does the source give for CC(=O)C1=C(O)C(=O)N(c2ccc(C)cc2)C1c1ccc([N+](=O)[O-])cc1 (stereo unspecified) here?
**A.** 2.73% (inactive)

**Q.** Which inhibition does the source give for COc1cc(CN2CCCCCC2)c([N+](=O)[O-])cc1OC here?
**A.** 0% (inactive)

**Q.** COc1ccc(Cl)cc1NC(=O)CN(C)C(=O)c1ccc(OCc2ccccc2)c(OC)c1 was tested. Which inhibition did it give?
**A.** -1.46% (inactive)

**Q.** With O=C(COc1ccc(Cl)cc1Cl)NN1C(=O)/C(=C\c2ccc(Cl)cc2)SC1=S as the compound, how does the inhibition read?
**A.** 0% (inactive)

**Q.** Which inhibition does the source give for O=C(CCCN1C(=O)/C(=C/c2ccccc2Cl)SC1=S)NNC(=O)c1ccc(Cl)cc1 here?
**A.** 28.1% (inactive)

**Q.** For CN1CCN(C(=O)CCN2C(=O)/C(=C\c3ccc(Cl)cc3Cl)SC2=S)CC1, which inhibition is on record?
**A.** 0% (inactive)

**Q.** How did the inhibition turn out when O=C(CCCN1C(=O)/C(=C/c2ccccc2Cl)SC1=S)NNC(=O)c1ccc(Cl)cc1Cl was run?
**A.** 3.09% (inactive)

**Q.** For O=S(=O)(c1ccc(Cl)cc1)n1c(Cc2ccccc2)nc2ccccc21, which inhibition is on record?
**A.** -6.41% (inactive)

**Q.** CC(C)N(CC#CCC(O)(c1ccccc1)c1ccccc1)C(C)C was tested. Which inhibition did it give?
**A.** -5.16% (inactive)

**Q.** How did the inhibition turn out when Cc1ccc(Cl)cc1NC(=O)CN1C(=O)NC2(CCCCCC2)C1=O was run?
**A.** 3% (inactive)

**Q.** How did the inhibition turn out when COCCNC(=O)CCn1nc(-c2ccc(C)cc2)c2ccccc2c1=O was run?
**A.** -3.27% (inactive)

**Q.** NC(=O)c1sc2cc(C(F)(F)F)cnc2c1-c1ccccc1 was tested. Which inhibition did it give?
**A.** 1.48% (inactive)

**Q.** For NC(=O)CC(NC(=O)c1ccccc1)c1ccc(NCCCN2CCCC2=O)c([N+](=O)[O-])c1 (stereo unspecified), which inhibition is on record?
**A.** -0.79% (inactive)

**Q.** For CO[C@H]1/C=C/O[C@@]2(C)Oc3c(C)c(O)c4c(O)c(c(C=NN5CCN(C)CC5)c(O)c4c3C2=O)NC(=O)/C(C)=C\C=C\[C@H](C)[C@H](O)[C@@H](C)[C@@H](O)[C@@H](C)[C@H](OC(C)=O)[C@@H]1C, which inhibition is on record?
**A.** 6.59% (inactive)

**Q.** With CO[C@H]1C=CO[C@@]2(C)Oc3c(C)c(O)c4c(O)c(c(C=NN5CCN(C)CC5)c(O)c4c3C2=O)NC(=O)C(C)=CC=C[C@H](C)[C@H](O)[C@@H](C)[C@@H](O)[C@@H](C)[C@H](OC(C)=O)[C@@H]1C as the compound, how does the inhibition read?
**A.** -3.66% (inactive)
